Compounds without any hit were thinned out: in the full panel of roughly 79,000, 15% have a hit. Active and inactive are the calls of the source. Rule as the data show it: active = growth inhibition above about 70%; inactive = the rest.
test: NCI Yeast Anticancer Drug Screen. Data for the mlh1 rad18 strain (AID 175); conditions: S. cerevisiae mlh1 rad18 strain growth inhibition; at 50.0 µM; hits give high values
Procedure, shortened: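 Growth inhibition of the yeast strain was measured after compound exposure and expressed relative to vehicle-treated controls. The strain carries defined defects in DNA damage repair.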

SMILES | growth inhibition
O=C(O)c1cccc(S(=O)(=O)NN2C(=O)CSC2c2ccccc2Cl)c1 (stereo not given) | 28.7% (inactive)
CCCCn1cccc1 | 26.4% (inactive)
Cc1cc2nnc(-c3cccc([N+](=O)[O-])c3)n2c2nnnn12 | 36.7% (inactive)
O=C(CNc1ccc(Cl)cc1Cl)NC1C=Cc2ccc(S(=O)(=O)Nc3ccc(Cl)cc3Cl)cc2C1=O (stereo not given) | 33.1% (inactive)
CC1CCC(NC(=O)NCCCl)c2ccccc21 (stereo not given) | -6.65% (inactive)
COc1cccc(/C=C(\C#N)C(=O)c2ccccc2)c1 | 19% (inactive)
O=C(c1ccccc1)C(c1ccccc1)C1(O)C(=O)Nc2ccc(Br)cc21 (stereo not given) | 7.1% (inactive)
CC1=C(C)C(N(C)C)CS(=O)(=O)O1 (stereo not given) | -7.9% (inactive)
O=C1CCC2c3ccccc3NCN12 (stereo not given) | -31.8% (inactive)
CC1(C)C2CCC1(CC(=O)O)C(O)C2=O (stereo not given) | -5.45% (inactive)
CCN(CC)CCOC(=O)Cc1cccc2c(=O)cc(-c3ccc(OC)cc3)oc12 | -45.4% (inactive)
O=C1C=C(c2ccccc2)C(c2ccccc2)=C1 | 11.1% (inactive)
COC(=O)c1cc(Cl)ccc1NC(=O)C1CCCCC1 | 36% (inactive)
CN(CC(=O)c1ccc(Cl)cc1)Cc1ccccc1 | -3.5% (inactive)
CS(=O)(=O)c1c(N)c2nc(Cl)cn2c2nc3ccccc3nc12 | -16.5% (inactive)
O=c1cc(C(Br)(Br)Br)[nH]c2ccccc12 | 18% (inactive)
NS(=O)(=O)N1CN(S(N)(=O)=O)CN(S(N)(=O)=O)C1 | 13.4% (inactive)
CC(C)N1C(=O)NC(=O)C12CCN(Cc1ccccc1)CC2 | -13.7% (inactive)
Cc1cc(O)c(C(c2cccnc2)c2c(O)cc(C)[nH]c2=O)c(=O)[nH]1 | 30.1% (inactive)
COc1ccc(NS(=O)(=O)c2ccc(N=Cc3c4ccccc4nc4ccccc34)cc2)nn1 | 90.8% (active)

SMILES | growth inhibition
Cc1cc(C)cc(N=Nc2c(N)nc(N)[nH]c2=O)c1 | -7.3% (inactive)
CCOC(=O)c1ccc(NCc2ccc3nc(OC)c(OC)nc3c2)cc1 | -19.4% (inactive)
CC(c1ccccc1)C(C)(C)O (stereo not given) | -4.95% (inactive)
CCC(C)CC(O)CC(C)C (stereo not given) | 13% (inactive)
[CH3][Sn]([CH3])([O]C(=O)c1ccc2c(c1)OCO2)[O]C(=O)c1ccc2c(c1)OCO2 | -9.9% (inactive)
CN(C)c1ccc(/C=C(/NC(=O)c2ccccc2)C(N)=O)cc1 | 5.1% (inactive)
Cc1ccc(C(=O)OC(C)C)cc1N=NN(C)C | -15.9% (inactive)
CSc1nn(C)c2cc(C)c3ccccc3[n+]12 | -16.4% (inactive)
O=C1OCCc2c1[nH]c1ccccc21 | 17.6% (inactive)
CC(C)(O)C(O)(c1ccccc1)c1ccccc1 | 12.8% (inactive)
C/C(=N/O)c1ccc[nH]1 | 0.3% (inactive)
CCCCCC(C/C=N/N(C)C)C(O)(C(F)(F)F)C(F)(F)F (stereo not given) | 73.2% (active)
O=S(=O)(N/N=C/c1ccc(Cl)c(Cl)c1)c1ccccc1 | 32.2% (inactive)
COC(=O)CC1(C(=O)OC)Nc2ccc(Cl)cc2C(=O)O1 (stereo not given) | -11.8% (inactive)
CCCCOC(=O)C(C)OC(=O)OC (stereo not given) | 8% (inactive)
CCCCOC(=O)c1ccc(NC(=O)CCCN(CC)CC)cc1 | -5% (inactive)
CS(=O)(=O)OCCC(O)COS(C)(=O)=O (stereo not given) | 4.1% (inactive)
Cc1ccc(O)c(C(=O)CCCC(=O)c2cc(C)ccc2O)c1 | 4.35% (inactive)
COc1ccc(-c2cc(=O)c3c(OC)cccc3o2)c(OC)c1OC | 9.8% (inactive)
N/N=C(\C(=O)Nc1ccc(Cl)cc1Cl)C(c1cnc2ccccc2n1)[N+](=O)[O-] (stereo not given) | 0.45% (inactive)

Source: PubChem BioAssay (NCI)
